Experimental data as given in article PMC7826789 (International Journal of Molecular Sciences, 2021).

Test system: T1, IKK-beta
T1 construct: gene IKBKB
Conditions: Compound Concentration (nM):1000
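Also: KINOMEscan scanMAX binding as percent activity remaining versus control; lower means stronger binding.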

| SMILES | Percent Control [%] |
| --- | --- |
| O=C1Nc2ccc(C(=O)c3ccco3)cc2C1=Cc1cc(Cl)c(O)c(Cl)c1 [GW406108X] | 100 |
| CC(C)COC(=O)c1ccc2c(c1)/C(=C/Nc1ccc(S(N)(=O)=O)cc1)C(=O)N2 [GW416981X] | 100 |
| Cl.O=S1CCN(Cc2ccc(-c3ccc4ncnc(Nc5ccc(OCc6ccccc6)c(F)c5)c4c3)o2)CC1 [GW576924A] | 94 |
| CCn1c(-c2nonc2N)nc2c(C#CC(C)(C)O)nc(OCCNC)cc21.Cl [GSK949675] | 98 |
| COc1cc(C=NNc2ncnc3c2cnn3-c2ccccc2)ccc1O [GW513184X] | 100 |
| Cl.O=C(Nc1ccc(Oc2ccc3[nH]c(NC(=O)c4ccccc4)nc3c2)cc1)Nc1cc(C(F)(F)F)ccc1F [GW709042A] | 100 |
| Nc1ncnc2occ(-c3ccc(NC(=O)Nc4cc(C(F)(F)F)ccc4F)cc3)c12 [GW770249X] | 75 |
| NS(=O)(=O)c1ccc(N/N=C2\C(=O)Nc3ccc(C(=O)NCc4ccncc4)cc32)cc1 [GW300657X] | 83 |
| C/C(Nc1ccc(S(N)(=O)=O)cc1)=C1/C(=O)Nc2ccccc21 [GW335962X] | 100 |
| C[C@@H](Oc1cc(-n2cnc3ccc(OC4CCN(C)CC4)cc32)sc1C(N)=O)c1ccccc1Cl [GSK579289A] | 100 |
| COc1ccc2[nH]c3c4[nH]c5ccc(OC)cc5c4c4c(c3c2c1)C(=O)NC4=O [GW296115X] | 87 |
| CN1CCN(C(=O)c2ccc(NC(=O)Nc3ccc(N(C)c4ccnc(Nc5ccc(CS(C)(=O)=O)cc5)n4)cc3)cc2)CC1.Cl [GW830263A] | 70 |
| CCc1ccc(Oc2nccc(-c3c(-c4ccc(F)cc4)ncn3C3CCNCC3)n2)cc1 [SB-242719] | 100 |
| NS(=O)(=O)c1ccc(N/N=C2\C(=O)Nc3ccc(Cl)cc32)cc1 [GW280670X] | 100 |
